Screening results deposited in PubChem BioAssay by National Center for Advancing Translational Sciences (NCATS).
Shown are actives, neighbours in structure and some others; about 1.7% of the full set was active somewhere.
KCNH2 WT inh: KCNH2 (human, wildtype) channel inhibition; activity change, % at 1.84 µM; 340,000 tested, 0.37% active; Q12809; AID 720551; U2OS, BacMam KCNH2, thallium flux FluxOr; hits give low values;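 active = maximum activity change below -70%; inconclusive = maximum activity change between -70% and -50%; inactive = maximum activity change above -50%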
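U2OS cells transduced with wild-type KCNH2 virus are loaded with FluxOr dye for 45 min, and thallium flux is measured in kinetic reads before and after stimulation buffer. Rate constants are normalized to DMSO controls.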
KCNH2 3.1 block: blocks the human KCNH2 3.1 channel isoform; U2OS KCNH2 3.1, thallium flux FluxOr; hits give low values; activity change, % (tested at about 1.8 µM); 340,000 tested, 0.95% active; AID 720553;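 active = maximum activity change below -70%; inconclusive = maximum activity change from -70% to -50%; inactive = maximum activity change above -50%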;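 also: thallium influx rate constant from kinetic fluorescence after stimulation buffer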
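U2OS cells transduced with KCNH2 3.1 mutant virus (1.77 x 10^8 /mL, 4 h), plated overnight at 37 C, loaded 45 min with FluxOr dye plus Red40 quencher. Thallium flux rate constant from kinetic reads after stimulation buffer, normalised to controls.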
pAkt inh: Akt phosphorylation inhibition; Neuro2A IGF-stimulated pAkt S473 HTRF, 20 min; hits give low values; activity change, % for hits at 50 µM; 360,000 tested, 0.32% active; AID 651550; in the data active = activity change below about -80%; inconclusive = mostly about -51% to -80%
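Single-point screen (50 µM final compound) in Neuro2A cells stimulated 20 min with 6 nM IGF at 37 deg C. After lysis, Ser473-phosphorylated Akt read by HTRF (ex 330 nm, em 615/665 nm) as the 665/615 ratio.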
RXFP1 agonist: activates the human relaxin receptor RXFP1. Q9HBX9. HEK293T-RXFP1 cAMP TR-FRET, 30 min; response scale: percent of porcine relaxin response, buffer zero. Potency, µM (top dose mostly 57.5 µM), for inactives: top-dose activation, hits mostly activators. 370,000 tested, 0.3% active; active = well fitted activation curve with a large enough effect; inconclusive = small, poorly fitted or top-dose-only effect; also: potency is read from the fitted curve at half-maximal effect; nearly all actives have a fitted effect of over 60% in size
Target sequence (Q9HBX9 whole entry, looked up): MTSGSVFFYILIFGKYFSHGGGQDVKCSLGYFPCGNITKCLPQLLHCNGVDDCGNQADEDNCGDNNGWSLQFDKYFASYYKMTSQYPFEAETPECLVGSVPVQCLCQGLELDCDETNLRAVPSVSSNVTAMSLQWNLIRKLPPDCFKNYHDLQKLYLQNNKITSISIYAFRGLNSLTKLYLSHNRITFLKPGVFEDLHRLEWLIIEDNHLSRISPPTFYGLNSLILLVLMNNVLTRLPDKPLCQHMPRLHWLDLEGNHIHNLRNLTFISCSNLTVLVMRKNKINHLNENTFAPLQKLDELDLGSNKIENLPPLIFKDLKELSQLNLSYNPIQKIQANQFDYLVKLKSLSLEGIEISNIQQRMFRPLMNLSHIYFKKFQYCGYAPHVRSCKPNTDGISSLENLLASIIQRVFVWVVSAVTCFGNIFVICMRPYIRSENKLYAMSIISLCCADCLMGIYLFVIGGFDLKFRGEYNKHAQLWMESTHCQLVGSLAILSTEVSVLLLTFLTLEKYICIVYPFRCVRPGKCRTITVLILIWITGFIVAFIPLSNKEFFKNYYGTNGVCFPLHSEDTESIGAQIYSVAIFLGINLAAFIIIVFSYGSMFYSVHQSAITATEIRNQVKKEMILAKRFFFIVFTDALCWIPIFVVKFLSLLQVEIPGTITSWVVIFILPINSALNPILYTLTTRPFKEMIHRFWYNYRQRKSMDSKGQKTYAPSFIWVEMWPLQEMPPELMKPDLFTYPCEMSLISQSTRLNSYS
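HEK293 cells stably expressing RXFP1, treated 30 min at 37C with compounds plus PDE4 inhibitor Ro 20174; cAMP measured by HTRF TR-FRET. Normalized to buffer and 29 nM porcine relaxin; EC50 by Hill fit.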
RXFP1 antag: RXFP1 (human) relaxin receptor antagonism; Q9HBX9; HEK293-RXFP1, relaxin-stimulated cAMP HTRF, 30 min; hits give low values; activity change, negative = inhibition, % at 57.5 µM; 350,000 tested, 0.59% active; AID 1259400;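 active = activity change of -60% or lower, but not beyond a set lower limit; inconclusive = change between -60% and -40%, or beyond the set limit; inactive = change above -40%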
The depositor's hits bear a star; i = inactive; u = inconclusive; x = not tested or not shown; ! = a repeat was not active. % is scaled to controls: 0 for no effect and ±100 for the full control effect.

SMILES | KCNH2 WT inh | KCNH2 3.1 block | pAkt inh | RXFP1 agonist | RXFP1 antag
O=C(OCc1ccccc1)N1CCC2CC1c1c(Cl)cccc12 (stereo not drawn) | -3.3 | -14.5 | i | x | x
Cc1cc(C)cc(N2CC(c3nc4ccccc4n3C)CC2=O)c1 (stereo not drawn) | 0.6 | -3.1 | i | -0.2% | -0.2
COc1ccc(/C=C/C(=O)O)cc1S(=O)(=O)NCC1CCCO1 (stereo not drawn) | -7.8 | 2.1 | i | 1.3% | -4.0
Cc1ccc2c(c1)N(C(=O)CCC(=O)NCCCN1CCOCC1)CCO2 | -3.6 | -127.7* | i | 0.1% | 5.4
C=C1C(=O)C23C(O)C1CCC2C12CCCC(C)(COC(C)=O)C1C(O)C3(O)OC2 (stereo not drawn) | -6.6 | 2.6 | i | x | -116.6*
COc1cccc(CNc2ccc3[nH]c(=O)[nH]c3c2)c1OCc1ccccc1 | -1.3 | 4.5 | i | 0.2% | -31.8
CN1CCN(CC(O)COC(c2ccccc2)c2ccccc2)CC1 (stereo not drawn) | 3.3 | -1.0 | i | 0.3% | -9.4
CSc1nnc(CSCc2ccc(Cl)cc2Cl)n1-c1ccccc1 | -4.9 | -83.6* | i | 1.1% | -19.5
Cc1cc(COc2ccccc2OCCN2CCN(C)CC2)no1 | 17.3 | -6.3 | -103.7%* | 0.1% | -8.8
COCCCNCCC(CCC(C)C)c1ccc2c(c1)OCO2 (stereo not drawn) | u | u | i | 0.3% | -17.7
COc1ccccc1NC(=O)C(C)N1CCN(C/C=C/c2ccccc2)CC1 (stereo not drawn) | -81.8* | -94.7* | i | 0.3% | 3.6
Nc1nc(Nc2cccc(F)c2)nc2ccccc12 | -8.0 | 1.8 | i | 3.0% | 2.9
N#CCCCSC1=C(C#N)C(c2ccccc2Cl)CC(=O)N1 (stereo not drawn) | -6.4 | 3.4 | i | 0.0% | -2.8
O=C(NN=C1CCCC1)c1ccc([N+](=O)[O-])cc1 | -221.7* | 0.1 | i | -2.0% | 3.9
CCNS(=O)(=O)c1ccc(Br)c(OC)c1 | -29.3 | -92.8* | i | -1.0% | 22.7
COc1ccccc1Nc1nn2c(=O)c3ccc(C(=O)N4CCC(C)CC4)cc3nc2s1 | 7.7 | 7.4 | i | 3.3% | 4.6
COc1cc2c(cc1OC)C(C)N(CCN1C(=O)c3ccccc3C1=O)CC2 (stereo not drawn) | 1.6 | 3.0 | i | 2.6% | 7.7
Cc1cc(NC(=O)CN2CCN(C/C=C/c3ccccc3)CC2)c([N+](=O)[O-])cc1C | -16.8 | -92.4* | i | 1.0% | -13.1
O=[N+]([O-])c1ccc(NN=Cc2cc(Br)ccc2O)nc1 | 0.3 | -10.3 | i | x | -73.6*
O=C(c1ccc(Cl)c(Cl)c1)N1CCN(Cc2ccc3c(c2)OCO3)CC1 | -8.5 | -14.4 | i | -0.5% | 2.8
Cc1cc(N2CCN(c3nc(-c4ccc([N+](=O)[O-])cc4)cs3)CC2)c2ccccc2n1 | -121.7* | -123.9* | i | 3.4% | -21.9
CCOc1cc(N2CCOCC2)c(OCC)cc1NC(=O)CSc1nc(N)cc(=O)[nH]1 | -2.6 | -14.4 | i | -1.7% | 4.0
COc1ccc(-c2cc(C(=O)Nc3nc4ccccc4s3)c3ccccc3n2)cc1OC | 2.0 | -8.8 | i | -0.3% | -1.2
COc1ccc(/C=C2\SC(=O)N(CCNC(=O)C3=COCCO3)C2=O)cc1 | 3.7 | -0.1 | i | 0.0% | -21.6
O=C(NCC(=O)N(c1cccnc1)C(C(=O)NC1CCCCC1)c1ccccc1F)c1ccco1 (stereo not drawn) | -149.2* | -192.7* | i | 3.5% | -11.5
SMILES | KCNH2 WT inh | KCNH2 3.1 block | pAkt inh | RXFP1 agonist | RXFP1 antag
NC(=S)N/N=C/c1ccc(-n2nncc2-c2ccc(Cl)cc2)cc1 | 14.0 | -21.7 | i | 0.7% | -73.3*
O=C(Nc1ncccc1O)c1cccc(S(=O)(=O)N2CCCc3ccccc32)c1 | 8.7 | 4.9 | i | 0.0% | -8.2
CCn1c(-c2cc(-c3cccc(OC)c3)nc3ccccc23)n[nH]c1=S | 2.0 | -78.3* | i | -0.7% | 1.1
COc1ccc(/C=C(\C#N)c2nc3ccc(C)cc3[nH]2)cc1Oc1ccc(C(F)(F)F)cc1[N+](=O)[O-] | -18.8 | -2.4 | i | 9.1% | -10.2
COc1ccc(N2C(=O)CN=C2Nc2nc(C)cc(C)n2)cc1OC | -2.2 | -148.5* | i | -0.2% | -2.6
CCc1ccc(CN2CCC(Oc3cc(C(=O)NC4CC4)ccc3OC)CC2)cc1 | -108.2* | -97.3* | i | x | -0.7
COc1ccccc1/C=C/C=N/n1c(-c2ccc(Cl)cc2)n[nH]c1=S | -0.1 | 15.9 | i | -0.5% | -62.8*
Cc1cccc(Cc2c(C)nc3c(C(=O)N4CCN(Cc5ccc6c(c5)OCO6)CC4)cnn3c2C)c1 | 13.9 | -3.0 | -83.4%* | 2.7% | -2.2
COc1ccccc1NCCC(=O)O | 6.3 | 4.3 | i | -1.7% | 5.2
Cc1ccc(S(=O)(=O)NCc2ccccc2)cc1 | -18.6 | 2.2 | i | -1.2% | -2.1
O=C(O)CCNc1ccc(NCCC(=O)O)c2c1C(=O)c1ccccc1C2=O | -9.2 | 0.3 | i | -114.9% | -62.6*
CCCNC(=O)CCCCn1c(=S)[nH]c2c([nH]c3ccc(OC)cc32)c1=O | x | 21.4 | i | 6.1% | -18.6
CC(C)C[C@H]1CN=C(Nc2ccccc2)N1CCCC1CCCC1 | -91.5* | 11.0 | i | -0.5% | x
CCOC(=O)c1cc(-c2ccccc2)n(CCC(=O)NCCc2cccc(C)c2)c1C | x | x | x | -1.4% | -30.6
C=CCOc1ccccc1CN1CCC(Oc2cc(C(=O)NC3CC3)ccc2OC)CC1 | -99.4* | -76.9* | i | 3.7% | -7.2
Cc1csc(NC(=O)CSc2nnnn2C)n1 | 0.4 | -1.7 | -116.9%* | 0.0% | 1.5
Nc1ccccc1Nc1c(F)c(F)nc(F)c1Cl | 2.1 | -72.5* | i | 4.2% | 9.4
COc1ccc(C2C(C(=O)Nc3cccc(C)n3)c3ccccc3C(=O)N2C)cc1 (stereo not drawn) | -1.4 | 14.5 | -109.7%* | -1.5% | 11.4
O=C(Nc1cccc(C(=O)N2CCN(Cc3ccccc3)CC2)c1)c1ccccc1 | -4.2 | -2.8 | i | -3.7% | -7.2
O=C(Nc1cccc(F)c1)N1CCC(n2c(=O)[nH]c3ccccc32)CC1 | -228.4* | -193.2* | i | 1.7% | -26.3
O=C(c1ccc([N+](=O)[O-])o1)N1CCN(c2nc3c(Cl)cccc3s2)CC1 | 3.6 | -20.2 | i | 1.3% | -4.1
CCN(CC(=O)Nc1ccccc1C(F)(F)F)C(=O)c1oc2c(Cl)cccc2c1C | -8.8 | 29.4 | i | 2.0% | -1.4
Cc1ccc(NC(=O)Nc2ccno2)cc1 | 1.2 | -111.8* | i | 3.0% | 1.6
O=C(CSc1nnc(C2CC2)n1-c1ccccc1)NCCc1ccccc1 | 10.1 | 5.5 | -101.6%* | 0.6% | 0.3
Cc1nc2ccc(F)cc2cc1C(=O)Nc1ccc(Cl)c(Cl)c1 | -130.0* | 4.4 | i | 9.5% | -18.8
